Abeta yeast res: A-beta toxicity reversal in yeast; yeast expressing A-beta42, growth rescue, OD600, 48 h; response scale: 0% DMSO, 100% iron-clioquinol control; Potency, µM (series often up to 46.1 µM), hits mostly activators; actives 0.063% (n = 410,000); AID 1347071; also: nearly all actives have a fitted effect of over 55% in size
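Growth rescue measured by 600 nm absorbance after 48 h yeast culture at 30 C with compound. Values normalized between DMSO and an equimolar ferric chloride plus clioquinol control.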
TDP43 rescue: rescues yeast growth from TDP-43 toxicity; TDP-43 expressing yeast growth rescue, BacTiter-Glo, 24 h; Potency, µM (highest dose often 46.1 µM), without a hit: at the top dose growth rescue (activation), hits mostly activators; actives 1.8% (n = 410,000); AID 652104; also: % of control where 0% means no effect; nearly all actives have a fitted effect of over 50% in size
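Galactose-induced TDP-43 yeast, OD600=0.02, compound pinned; 24 hr, 30 deg C; BacTiter-Glo luminescence for growth. Inhibitors of TDP-43 toxicity read as activators.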
aSyn yeast inh: inhibitors of alpha-synuclein toxicity in yeast. Yeast expressing alpha-synuclein, growth rescue, BacTiter-Glo, 24 h. actives 0.14% (n = 370,000). Potency, µM (titrated, usually from 46.1 µM), inactives show at the top dose growth rescue (activation), usual class: activators; also: % of control where 0% means no effect; nearly all actives have a fitted effect of over 65% in size
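Galactose-induced alpha-syn yeast (OD600=0.02, raffinose-pregrown) + pinned cpd, 24 hr, 30 deg C; growth by BacTiter-Glo luminescence. Growth restoration scores as activation.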
FUS suppressor: FUS proteinopathy suppression in yeast; S. cerevisiae FUS-expressing, growth rescue, OD600, 24 h; Potency, µM (top dose mostly 76.6 µM), most hits filed as activators; actives 0.24% (n = 390,000); AID 1347120;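 also: plate controls were DMSO vehicle for no effect and reference control for full effect; nearly all actives have a fitted effect of over 55% in size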
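Cultures pregrown in 2.5% raffinose medium are shifted to minimal medium containing 2% galactose to express toxic FUS. Compounds are tested at several concentrations. After 24hr at 30C, growth is quantified at 600 nm absorbance.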
Glioma ERSR ind: inducers of ER stress response in human glioma cells. Potency, µM, inactives show at the highest dose activation, actives largely listed as activators. AID 602332. U87-MG GRP78 promoter luciferase reporter, 16 h. actives 0.02% (n = 420,000); also: series mostly up to about 76 µM; % of control where 0% means no effect; nearly all actives have a fitted effect of over 35% in size
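ERSR induction read as luciferase luminescence (Bright-Glo, 10 min at room temperature) in stably transfected human U87-MG glioma cells exposed to compounds for 16 h, using GRP78 as sensor.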
MBNL1-CUG inh: inhibitors of human MBNL1 binding to CUG repeat RNA; TR-FRET MBNL1-His/biotin-(CUG)12 binding, 665/545 ratio; Potency, µM (doses to about 57.5 µM), without a hit: top-dose activity change, negative = inhibition, hits mostly inhibitors; actives 0.036% (n = 280,000); AID 2675; active = well fitted inhibition curve with a large enough effect in the signal ratio, with a control signal flat, not every such curve was filed as active; inconclusive = small, poorly fitted or top-dose-only effect, or effect the other way, or a change in a side signal; inactive = no such curve, though single readings can be large or run the other way; the % refers to the signal ratio; also: % is scaled to controls: 0 for no effect and ±100 for the full control effect
Target sequence (Q9NR56 whole entry, looked up): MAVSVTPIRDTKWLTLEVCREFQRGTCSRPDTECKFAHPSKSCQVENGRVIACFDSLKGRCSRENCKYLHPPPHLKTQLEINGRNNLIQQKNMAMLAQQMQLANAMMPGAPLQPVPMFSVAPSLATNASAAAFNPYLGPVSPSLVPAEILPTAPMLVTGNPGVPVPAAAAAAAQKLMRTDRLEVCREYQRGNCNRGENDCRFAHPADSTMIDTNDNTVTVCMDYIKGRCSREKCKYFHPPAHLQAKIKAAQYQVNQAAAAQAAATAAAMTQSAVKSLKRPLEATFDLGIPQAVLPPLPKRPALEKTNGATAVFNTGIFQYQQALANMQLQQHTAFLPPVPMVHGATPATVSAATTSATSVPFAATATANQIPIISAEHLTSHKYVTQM
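TR-FRET between His-tagged MBNL1 and biotin-(CUG)12 RNA, detected with Tb anti-His antibody (0.055 ng/ul) and streptavidin-XL665 (5 nM), 60 min at room temperature. Compounds titrated 92 nM to 58 uM; 665/545 nm ratio normalized to buffer and complex controls.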
* = called active by the depositor; i = inactive; ? = inconclusive; · = no result shown; [ ] = dose if it differs, or a comment. Sampled rows, rich in hits. Any-hit rate of the full collection: about 2%. Unless noted, calls follow the shape of the dose curve; as a rule, active = well fitted curve in the direction sought with a large enough effect; inconclusive = small, poorly fitted or top-dose-only effect, or another doubt; inactive = no such curve, though single readings can be large; an effect the other way counts as inactive or inconclusive. Potency is read from the fitted curve at half-maximal effect.

SMILES | Abeta yeast res | TDP43 rescue | aSyn yeast inh | FUS suppressor | Glioma ERSR ind | MBNL1-CUG inh
O=C(COc1cccnc1[N+](=O)[O-])Nc1cccc(Br)c1 | i | 8.7% | 7.2% | i | 0.6% | ·
CCc1cc(C(=O)N2CCOc3ccc(CN4CCN(Cc5ccccn5)CC4)cc3C2)no1 | · | · | · | · | -3.8% | ·
Fc1ccccc1NC(=S)NCc1ccc(Cl)cc1 | ? | 11.2µM* | 0.8% | i | 4.0% | -0.2%
Cc1ccc(C2C=C(c3ccc4c(c3)OCO4)Nc3ncnn32)cc1 (configuration not stated) | i | 12.6µM* | 9.7% | i | -1.0% | 14.8%
COc1ccc(-c2csc(Nc3cc(C)ccn3)n2)cc1OC | i | 14.1µM* | -24.8% | i | -2.1% | 109.4%
Cc1nc(-c2ccc(S(=O)(=O)Nc3cc(F)ccc3F)cc2)co1 | i | -9.4% | 16.1% | i | -0.5% | 3.4%
Cc1cc2c(cc1C)-c1nnnn1C(N1CCC(Cc3ccccc3)CC1)C(=O)N2 (configuration not stated) | i | 25.1µM* | 0.0% | i | · | ·
COc1ccc(/C=C/C(=O)N2CCc3c(cnc(C)c3CNC(=O)c3ccsc3)C2)cc1OC | · | · | · | · | -4.7% | ·
Cc1cccc(-c2nc(SCC(=O)Nc3ccc4c(c3)OCCO4)c(-c3ccccc3)[nH]2)c1 | i | 35.5µM* | · | ? | -1.7% | ·
CCOC(=O)CCCc1ccc(/C(C)=N/NC(=S)NC)cc1 | ? | 26.6% | 6.1% | i | -4.9% | -3.1%
COCc1c(C(=O)N2CC3CCC2C3)cnn1-c1nccc(-c2ccccc2OC)n1 (configuration not stated) | · | · | · | · | 0.5% | ·
O=C(Nc1ccccc1-c1ccccc1)c1cnccn1 | i | 17.8µM* | 0.5% | i | 2.2% | 8.7%
CCOC(=O)c1ccc(NC(=O)c2nn(CC)cc2Br)cc1 | i | 14.2% | -18.2% | i | 9.4% | 10.4%
COc1ccc(NC(=O)C2Cc3c(-c4cccc(F)c4)ccnc3O2)cc1 (configuration not stated) | i | 22.4µM* | ? | i | -3.4% | ·
CCCCCCCCNS(=O)(=O)/C=C/c1ccccc1CNC(=O)OC(C)(C)C | · | · | · | i | · | ·
Cc1ccc(-n2c(N)c(C(=O)N3CCCCC3)sc2=S)cc1 | i | 11.2µM* | -2.1% | i | 4.6% | ?
CCOC(=O)c1cccc2c1-c1ccccc1/C2=N/O | i | 14.1µM* | -13.3% | i | -1.8% | -18.4%
COCC(=O)Nc1cc(C(=O)N2CCN(c3ccc(Cl)cn3)CC2)c2c(c1)nc(C1CCC1)n2C | · | · | · | · | -2.5% | ·
O=C(Cc1ccccc1)N(Cc1cccnc1)c1nc2c(F)cccc2s1 | i | ? | · | i | -0.6% | ·
O=S(=O)(NCCc1csc(-c2ccc(C(F)(F)F)cc2)n1)c1ccc2c(c1)OCCO2 | ? | 25.1µM* | -1.4% | i | -4.6% | ?
Cc1ccc(S(=O)(=O)NCCNc2ccc([N+](=O)[O-])cc2C(F)(F)F)cc1 | i | 22.4µM* | ? | i | -4.3% | ?
O=C1CCCCC1C(=O)c1cn(-c2ccc(Cl)c(Cl)c2)nn1 (configuration not stated) | i | 8.4% | 1.1% | i | 3.9% | -6.0%
CCN(CC)S(=O)(=O)c1ccc(Cl)c(NC(=O)COC(=O)c2ccc(O)cc2)c1 | i | 2.8% | -1.7% | i | -6.6% | -8.7%
O=C1C=C(c2ccccc2)C[C@@H](c2ccc3c(c2)OCO3)C1 | i | 20µM* | 1.2% | i | 3.7% | ·
Cc1ccc(-c2ccc(C(=O)O)c(C)n2)cc1 | i | ? | 0.1% | · | -2.0% | -11.0%
SMILES | Abeta yeast res | TDP43 rescue | aSyn yeast inh | FUS suppressor | Glioma ERSR ind | MBNL1-CUG inh
COc1ccccc1NC(=O)Nc1nc(CC(=O)N2CCN(c3ccccc3F)CC2)cs1 | i | 0.0% | 0.0% | 28.2µM* | 0.1% | ·
COc1cccc(C2(CC(=O)N3CCN(c4ccccc4O)CC3)CC(=O)N(C3CCCC3)C2=O)c1 (configuration not stated) | · | · | · | · | 1.5% | ·
CC(C)COC(=O)c1cccc2c1-c1ccccc1/C2=N\O | i | ? | -18.2% | i | -5.4% | ?
O=c1c2c3c(sc2nc(NCCO)n1CCc1ccccc1)CCCCC3 | i | 14.1µM* | -11.6% | ? | 3.2% | 10.4%
CCC1CN(CCC(=O)N2CCCN(C(=O)c3ccco3)CC2)Cc2cc(OC)ccc2O1 (configuration not stated) | · | · | · | · | -2.4% | ·
CCOC(=O)c1c(NC(=O)c2nn(CC)cc2Br)sc(C)c1C | i | -7.2% | -23.6% | i | 0.8% | 9.9%
CSc1ccc(Cl)c(C(=O)OCC(=O)NCC(C)C)c1 | i | 14.1µM* | 0.4% | i | -0.9% | 11.9%
Cc1ccccc1-c1cccc(CN2CCc3nnc(C(C)NC(=O)c4cccnc4)n3CC2)c1 (configuration not stated) | · | · | · | · | -4.0% | ·
CC(C)(C)NCC(=O)N/N=C/c1ccc(OCc2ccccc2)cc1 | i | 22.4µM* | 3.8% | i | -1.4% | 16.1%
CCCCNC(=O)[C@@H]1CC=C[C@@H]2CCN(CCCC)C(=O)[C@@H]21 | · | · | · | · | -3.6% | ·
CC(OC(=O)c1ccccc1OCC(=O)Nc1ccc(Br)cc1)C(=O)NC1CCCC1 (configuration not stated) | · | · | -0.9% | · | · | ·
CCCC[C@@H]1C(=O)N2N=Cc3cscc3[C@H]2N2N=Cc3cscc3[C@@H]12 | · | · | · | i | · | ·
O=c1c2ccccc2nnn1CSc1ccc2ccccc2n1 | i | 17.8µM* | ? | · | 7.2% | ·
COc1ccc(-c2nc3ccc(Br)cn3c2Cc2cccc(Cl)c2)cc1OC | i | 22.4µM* | ? | ? | 0.8% | ·
COc1cccc(-c2nnc(SCc3cccnc3)o2)c1 | i | 12.6µM* | 21.2% | i | 4.2% | -11.0%
CCN1CCN(C(=O)c2cc(NC(=O)COC)cc3nc(-c4ccncc4)n(C)c23)CC1 | · | · | · | · | -2.2% | ·
CCOC(=O)c1cc2c(C)n(-c3ccc(OCC)cc3)c(C)c2ccc1=O | i | 9.9% | -13.9% | · | 8.3% | ?
O=S(=O)(c1cc2ccccc2s1)n1c(CN2CCOCC2)nc2ccccc21 | · | · | · | i | · | ·
COc1ccccc1N1CCN(S(=O)(=O)c2ccc(-c3ccno3)cc2OC)CC1 | i | 12.6µM* | · | i | 1.8% | ·
COc1ccc(C=NN=C2c3ccccc3-c3ccccc32)cc1O | i | 17.8µM* | 1.4% | · | 10.5% | ·
